Measurements: ChEMBL document CHEMBL1157539, “Thousands of chemical starting points for antimalarial lead identification” (Nature, 2010)

Tests used:
Assay type in all cases: functional
[1] = test system: Plasmodium falciparum; assay: GSK_TCMDC: Inhibition of Plasmodium falciparum 3D7 in whole red blood cells, using parasite LDH activity as an index of growth. Test compounds present at 2uM
[2] = test system: Plasmodium falciparum; assay: GSK_TCMDC: Inhibition of Plasmodium falciparum Dd2 in whole red blood cells, using parasite LDH activity as an index of growth. Test compounds present at 2uM
[3] = test system: HepG2; assay: GSK_TCMDC: Percent inhibition of human HepG2 cell line. Test compounds present at 10uM.

| Compound | Inhibition [1] | Inhibition [2] | Inhibition [3] |
| --- | --- | --- | --- |
| CC(C)(C)CC(C)(C)c1ccc(O)c(C(=O)Nc2ccc([N+](=O)[O-])cc2)c1 | 97% | 99% | 80% |
| COc1ccccc1-c1cc(C(=O)N2CCN(S(=O)(=O)c3ccc(C)cc3)CC2)[nH]n1 | 88% | 88% | 0% |
| CC(C)(C)OC(=O)N1CCN(c2ccccc2NC(=O)c2cccc(C(F)(F)F)c2Oc2ccc(F)cc2)CC1 | 100% | 9% | 3% |
| Cc1cc(N(C)C)nc(Nc2ccc(NC(=O)c3ccccc3F)cc2)n1 | 89% | 26% | 0% |
| O=S(=O)(c1ccccc1Cl)N1CCCCC(c2ccc(C(F)(F)F)cc2)=N1 | 86% | 72% | 22% |
| COc1cccc2c(N/N=C/c3ccccc3[N+](=O)[O-])ccnc12 | 99% | 43% | 8% |
| CCCCCCNC(=O)C1Cc2c([nH]c3ccc(C)cc23)C2(CCN(Cc3ccccc3)CC2)N1 (stereo not drawn) | 84% | 25% | 25% |
| CC(CN(C)C)C(=O)Nc1ccc(-c2cccc(-c3nc4ccccc4[nH]3)c2)cc1 (stereo not drawn) | 99% | 57% | 68% |
| O=C(O)C(F)(F)F.Oc1ccc(CCNc2nc(NCCCOc3ccccc3-c3ccc(F)cc3)nc(N3CCNCC3)n2)cc1 | 85% | 8% | 30% |
| Fc1ccc(COc2ccc(Nc3ncnc4ccc(I)cc34)cc2Cl)cc1 | 86% | 30% | 28% |
| CNC(=O)c1ccc2nc(-c3ccc(-c4ccccc4)cc3)n(CC3CCN(CC4CCCC4)CC3)c2c1.O=C(O)C(F)(F)F | 84% | 36% | 13% |
